Assay in all cases: DAPPL (digital affinity profiling via proximity ligation, sequencing); 10 mM Tris-HCl pH 7.5, 50 mM NaCl, 1 mM DTT, 4% glycerol, room temperature, 30 min; GST-TFs on glutathione beads, 16-mer random dsDNA library, 0.1% formaldehyde crosslink after washing; high values mean tight binding
What all share (details): protein: recombinant; tags: N-terminal GST; dsDNA, one strand shown

One assay addresses T1, ERF (Homo sapiens, UniProt P50548 1-548).
T1 sequence: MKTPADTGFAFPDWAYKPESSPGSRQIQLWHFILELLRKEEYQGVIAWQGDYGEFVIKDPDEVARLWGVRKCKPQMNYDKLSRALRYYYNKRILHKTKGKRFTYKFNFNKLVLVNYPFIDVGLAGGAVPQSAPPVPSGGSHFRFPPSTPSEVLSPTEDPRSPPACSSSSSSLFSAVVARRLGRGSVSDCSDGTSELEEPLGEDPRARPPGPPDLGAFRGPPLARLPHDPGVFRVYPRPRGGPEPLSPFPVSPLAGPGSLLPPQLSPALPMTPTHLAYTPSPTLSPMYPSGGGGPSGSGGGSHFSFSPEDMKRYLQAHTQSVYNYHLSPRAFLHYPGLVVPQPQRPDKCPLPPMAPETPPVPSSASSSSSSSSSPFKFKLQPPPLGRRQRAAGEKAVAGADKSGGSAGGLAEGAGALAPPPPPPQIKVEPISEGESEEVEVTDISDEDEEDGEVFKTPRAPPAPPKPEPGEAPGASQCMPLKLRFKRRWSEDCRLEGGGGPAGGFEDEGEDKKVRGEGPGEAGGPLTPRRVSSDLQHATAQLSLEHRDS
The essentials: (§1)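 Pools were built from human transcription factors expressed in yeast as GST fusions, captured on glutathione beads and DNA-barcoded, along with a tag-only sample. Incubation with 200 nmole of a 16-mer random double-stranded DNA library lasted 30 min at room temperature in Tris/NaCl/DTT/glycerol buffer, and was followed by washing, 0.1% formaldehyde crosslinking, proximity ligation, PCR amplification and Illumina NextSeq500 sequencing. Binding signal is the quotient of each hexamer's read frequency for a factor and its frequency for the tag-only sample.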

For the next assay, the target named is T2, ETV3L (Homo sapiens, UniProt Q6ZN32 1-361).
T2 sequence: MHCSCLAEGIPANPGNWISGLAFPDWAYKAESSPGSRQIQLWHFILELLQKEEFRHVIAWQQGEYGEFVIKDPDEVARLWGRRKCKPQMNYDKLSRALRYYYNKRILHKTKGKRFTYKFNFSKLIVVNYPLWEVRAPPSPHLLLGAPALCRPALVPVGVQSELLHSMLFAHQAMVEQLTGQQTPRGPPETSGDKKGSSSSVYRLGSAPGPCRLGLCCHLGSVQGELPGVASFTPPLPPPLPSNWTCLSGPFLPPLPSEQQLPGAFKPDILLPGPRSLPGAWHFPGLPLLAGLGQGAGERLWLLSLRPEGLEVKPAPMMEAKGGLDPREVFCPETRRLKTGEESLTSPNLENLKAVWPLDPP
An outline of the steps: as §1

In the next assay the target is T3, ETS2 (Homo sapiens, UniProt P15036 1-469).
T3 sequence: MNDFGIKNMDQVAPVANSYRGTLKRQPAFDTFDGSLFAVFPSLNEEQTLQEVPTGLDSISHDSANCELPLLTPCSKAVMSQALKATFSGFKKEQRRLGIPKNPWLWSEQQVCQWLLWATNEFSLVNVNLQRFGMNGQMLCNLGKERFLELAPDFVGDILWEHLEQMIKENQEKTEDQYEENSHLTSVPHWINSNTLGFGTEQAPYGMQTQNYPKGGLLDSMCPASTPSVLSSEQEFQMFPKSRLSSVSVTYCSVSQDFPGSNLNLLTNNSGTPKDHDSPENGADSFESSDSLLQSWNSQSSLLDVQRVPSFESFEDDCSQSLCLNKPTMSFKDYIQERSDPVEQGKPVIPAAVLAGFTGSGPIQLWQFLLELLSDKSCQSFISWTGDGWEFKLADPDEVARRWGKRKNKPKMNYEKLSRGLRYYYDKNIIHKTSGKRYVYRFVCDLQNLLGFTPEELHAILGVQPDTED
The essentials: as §1

A further assay deals with T4, SPDEF (Homo sapiens, UniProt O95238 1-335).
T4 sequence: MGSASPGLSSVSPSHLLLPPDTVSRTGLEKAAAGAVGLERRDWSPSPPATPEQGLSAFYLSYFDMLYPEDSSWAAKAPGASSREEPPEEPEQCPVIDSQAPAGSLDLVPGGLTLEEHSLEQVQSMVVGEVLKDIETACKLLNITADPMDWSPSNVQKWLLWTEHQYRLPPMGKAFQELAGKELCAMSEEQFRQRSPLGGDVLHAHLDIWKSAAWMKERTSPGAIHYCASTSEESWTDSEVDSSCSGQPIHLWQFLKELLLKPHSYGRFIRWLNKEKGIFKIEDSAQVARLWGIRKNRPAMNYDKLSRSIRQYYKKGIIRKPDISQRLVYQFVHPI
An outline of the steps: as §1

For a further assay, the target named is T5, ETV7 (Homo sapiens, UniProt Q9Y603 1-341).
T5 sequence: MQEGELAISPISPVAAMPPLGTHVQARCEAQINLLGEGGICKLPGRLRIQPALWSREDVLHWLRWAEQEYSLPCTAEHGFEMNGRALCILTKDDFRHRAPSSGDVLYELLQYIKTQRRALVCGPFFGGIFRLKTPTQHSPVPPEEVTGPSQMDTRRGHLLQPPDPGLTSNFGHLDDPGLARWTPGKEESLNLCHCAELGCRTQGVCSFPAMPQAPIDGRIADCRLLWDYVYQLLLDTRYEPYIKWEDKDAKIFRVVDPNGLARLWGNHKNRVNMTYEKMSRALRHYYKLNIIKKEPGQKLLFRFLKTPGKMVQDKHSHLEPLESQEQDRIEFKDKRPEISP
The essentials: as §1

The target in another assay is T6, ELF5 (Homo sapiens, UniProt Q9UKW6-2 1-255).
T6 sequence: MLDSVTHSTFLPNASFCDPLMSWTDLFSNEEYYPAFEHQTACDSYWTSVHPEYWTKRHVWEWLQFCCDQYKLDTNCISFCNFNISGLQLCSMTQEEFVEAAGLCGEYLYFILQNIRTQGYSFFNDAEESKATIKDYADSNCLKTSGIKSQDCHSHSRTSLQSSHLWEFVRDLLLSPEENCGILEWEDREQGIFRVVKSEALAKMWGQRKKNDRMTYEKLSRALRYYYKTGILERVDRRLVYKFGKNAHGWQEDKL
An outline of the steps:
as §1

Another assay addresses T7, ETV3 (Homo sapiens, UniProt P41162-2 1-143).
T7 sequence: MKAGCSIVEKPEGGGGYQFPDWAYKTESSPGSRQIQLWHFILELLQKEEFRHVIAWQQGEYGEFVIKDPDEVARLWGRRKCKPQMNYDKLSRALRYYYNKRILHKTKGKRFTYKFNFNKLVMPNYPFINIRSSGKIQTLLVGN
The essentials: as §1

A further assay has as its target ETV6 (Homo sapiens, UniProt P41212 1-452). The essentials: as §1

These results are taken from article PMC7862700, “An all-to-all approach to the identification of sequence-specific readers for epigenetic DNA modifications on cytosine”.

ETV6, sequence (P41212 whole entry): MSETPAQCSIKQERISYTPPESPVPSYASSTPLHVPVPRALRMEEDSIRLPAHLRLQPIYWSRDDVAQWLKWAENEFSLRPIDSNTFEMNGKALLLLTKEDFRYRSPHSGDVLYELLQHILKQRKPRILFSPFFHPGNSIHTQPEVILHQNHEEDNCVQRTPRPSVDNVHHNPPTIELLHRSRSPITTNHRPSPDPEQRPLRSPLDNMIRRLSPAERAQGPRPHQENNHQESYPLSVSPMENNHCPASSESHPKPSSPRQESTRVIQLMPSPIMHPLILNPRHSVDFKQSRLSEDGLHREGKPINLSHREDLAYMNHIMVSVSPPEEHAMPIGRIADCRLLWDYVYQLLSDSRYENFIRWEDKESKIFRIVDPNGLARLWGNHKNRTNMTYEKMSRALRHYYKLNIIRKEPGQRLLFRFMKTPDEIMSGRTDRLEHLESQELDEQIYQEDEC

Regarding ACATAT, the binding signal with ERF was 1.34 fold enrichment (6-mer frequency, TF over GST control); in the assay with ETV3L it was 1.29 fold enrichment (6-mer frequency, TF over GST control); with ETS2, 1.27 fold enrichment (6-mer frequency, TF over GST control); with SPDEF, 1.38 fold enrichment (6-mer frequency, TF over GST control); with ETV7, 1.37 fold enrichment (6-mer frequency, TF over GST control); in the assay with ELF5, 1.2 fold enrichment (6-mer frequency, TF over GST control). Besides, the binding signal is 1.28 fold enrichment (6-mer frequency, TF over GST control) with ETV3 and 1.21 fold enrichment (6-mer frequency, TF over GST control) with ETV6.
With GCTAAT, the binding signal was 1.23 fold enrichment (6-mer frequency, TF over GST control) with ERF; 1.13 fold enrichment (6-mer frequency, TF over GST control) with ETV3L; 1.24 fold enrichment (6-mer frequency, TF over GST control) with ETS2; 1.03 fold enrichment (6-mer frequency, TF over GST control) with SPDEF; 1.23 fold enrichment (6-mer frequency, TF over GST control) with ETV7; 1.07 fold enrichment (6-mer frequency, TF over GST control) in the assay with ELF5. For the same sequence, the binding signal is 1.2 fold enrichment (6-mer frequency, TF over GST control) in the assay with ETV3 and 1.17 fold enrichment (6-mer frequency, TF over GST control) with ETV6.
Regarding TTTTTC, the binding signal in the assay with ERF was 1.16 fold enrichment (6-mer frequency, TF over GST control); with ETV3L it was 1.34 fold enrichment (6-mer frequency, TF over GST control); with ETS2, 1.17 fold enrichment (6-mer frequency, TF over GST control); with SPDEF it was 1.21 fold enrichment (6-mer frequency, TF over GST control); with ETV7 it was 1.23 fold enrichment (6-mer frequency, TF over GST control); with ELF5, 1.37 fold enrichment (6-mer frequency, TF over GST control). For the same sequence, the binding signal is 1.25 fold enrichment (6-mer frequency, TF over GST control) in the assay with ETV3 and 1.15 fold enrichment (6-mer frequency, TF over GST control) with ETV6.
For the sequence CTTAAC, the binding signal with ERF is 1.3 fold enrichment (6-mer frequency, TF over GST control); in the assay with ETV3L, 1.22 fold enrichment (6-mer frequency, TF over GST control); with ETS2 it was 1.3 fold enrichment (6-mer frequency, TF over GST control); with SPDEF it was 1.36 fold enrichment (6-mer frequency, TF over GST control); with ETV7 it was 1.29 fold enrichment (6-mer frequency, TF over GST control); with ELF5, 1.31 fold enrichment (6-mer frequency, TF over GST control). In addition, the binding signal with ETV3 was 1.3 fold enrichment (6-mer frequency, TF over GST control); in the assay with ETV6 it was 1.29 fold enrichment (6-mer frequency, TF over GST control).
With ACCTTT, the binding signal in the assay with ERF is 1.52 fold enrichment (6-mer frequency, TF over GST control); in the assay with ETV3L, 1.41 fold enrichment (6-mer frequency, TF over GST control); with ETS2 it was 1.48 fold enrichment (6-mer frequency, TF over GST control); with SPDEF, 1.34 fold enrichment (6-mer frequency, TF over GST control); with ETV7, 1.36 fold enrichment (6-mer frequency, TF over GST control); with ELF5, 1.45 fold enrichment (6-mer frequency, TF over GST control). Also, the binding signal in the assay with ETV3 was 1.42 fold enrichment (6-mer frequency, TF over GST control); with ETV6 it was 1.48 fold enrichment (6-mer frequency, TF over GST control).
TTGATG: the binding signal was 1.66 fold enrichment (6-mer frequency, TF over GST control) with ERF; 1.59 fold enrichment (6-mer frequency, TF over GST control) in the assay with ETV3L; 1.58 fold enrichment (6-mer frequency, TF over GST control) with ETS2; 1.51 fold enrichment (6-mer frequency, TF over GST control) with SPDEF; 1.45 fold enrichment (6-mer frequency, TF over GST control) with ETV7; 1.6 fold enrichment (6-mer frequency, TF over GST control) in the assay with ELF5. The binding signal is 1.43 fold enrichment (6-mer frequency, TF over GST control) with ETV3 and 1.57 fold enrichment (6-mer frequency, TF over GST control) with ETV6.
With GCTCTC, the binding signal in the assay with ERF is 1.42 fold enrichment (6-mer frequency, TF over GST control); in the assay with ETV3L, 1.52 fold enrichment (6-mer frequency, TF over GST control); with ETS2, 1.51 fold enrichment (6-mer frequency, TF over GST control); with SPDEF, 1.12 fold enrichment (6-mer frequency, TF over GST control); with ETV7, 1.25 fold enrichment (6-mer frequency, TF over GST control); with ELF5, 1.2 fold enrichment (6-mer frequency, TF over GST control). In addition, the binding signal was 1.48 fold enrichment (6-mer frequency, TF over GST control) with ETV3 and 1.43 fold enrichment (6-mer frequency, TF over GST control) with ETV6.
